# PubChem BioAssay AID1788 (Vanderbilt High Throughput Screening Facility, 2009)
# Unmarked numbers belong to inactive results. The rule behind the calls is not given here.
# Tested on: Purinergic P2X (rabbit)
# Assay: PubChem AID 1788
# Conditions: MDS Pharma lead profiling panel, radioligand binding, at 10 µM, hits give high values
compound,measurement,value
CCOC(=O)N1CCC(NCCNC(=O)c2ccccc2C)CC1,inhibition,2%
